Laboratory results from PubChem BioAssay (NCI).
The panel holds about 83,000 compounds, 20% with a hit somewhere; the sample as a whole holds those more often.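 Cells were grown in 96-well plates and exposed to the test compound at a single concentration for 48 hours; results are reported as percent growth, with values below 10 considered active.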 Values without a mark were called inactive. Activity calls are given as the source filed them.

How the values were obtained:
Test in all cases: NCI-60 one-dose screen, 48 h (100 = growth as untreated, 0 = no growth, -100 = all killed)
RPMI-8226 leukemia = conditions: 10 µM
OVCAR-8 ovarian = conditions: 10 µM
OVCAR-5 ovarian = conditions: 10 µM
OVCAR-4 ovarian = conditions: 10 µM
SK-OV-3 ovarian = conditions: 10 µM
OVCAR-3 ovarian = conditions: 10 µM
HS 578T breast = conditions: 10 µM
NCI/ADR-RES ovarian = conditions: 10 µM
T-47D breast = conditions: 10 µM
BT-549 breast = conditions: 10 µM
MDA-MB-435 melanoma = conditions: 10 µM
SW-620 colon = conditions: 10 µM
MCF7 breast = conditions: 10 µM unless noted
HCT-116 colon = conditions: 10 µM
HCC-2998 colon = conditions: 10 µM
KM12 colon = conditions: 10 µM
IGROV1 ovarian = conditions: 10 µM

Compound	growth (RPMI-8226 leukemia)	growth (OVCAR-8 ovarian)	growth (OVCAR-5 ovarian)	growth (OVCAR-4 ovarian)	growth (SK-OV-3 ovarian)	growth (OVCAR-3 ovarian)	growth (HS 578T breast)	growth (NCI/ADR-RES ovarian)	growth (T-47D breast)	growth (BT-549 breast)	growth (MDA-MB-435 melanoma)	growth (SW-620 colon)	growth (MCF7 breast)	growth (HCT-116 colon)	growth (HCC-2998 colon)	growth (KM12 colon)	growth (IGROV1 ovarian)
CCC(C)(O)c1ccc(C)cc1 (stereo not given)	96.7%	104%	101%	106%	97.8%	107%	112%	110%	104%	105%	106%	98.2%	100%	108%	105%	100%	–
C=CCc1cc(C(C)=O)cc(OC)c1O	122%	101%	101%	107%	113%	106%	102%	107%	118%	97.2%	113%	95.9%	106%	102%	96.3%	96.6%	–
COc1ccc(C2(O)CCCCC2)cc1	95.6%	107%	111%	112%	–	116%	93.5%	104%	98.2%	112%	107%	102%	102%	99.1%	104%	107%	111%
c1csc(-c2cc(-c3cc(-c4cccs4)[nH]n3)n[nH]2)c1	94.6%	104%	104%	101%	–	118%	74.6%	99.5%	–	90.7%	114%	104%	75.5%	91.4%	111%	105%	89.3%
CN(C)CCN(Cc1ccccc1)c1ccccc1	–	115%	125%	–	110%	121%	112%	103%	95%	119%	95%	102%	112%	113%	105%	113%	124%
O=C(N/N=C\c1cc(Br)cc(Br)c1O)N/N=C/c1cc(Br)cc(Br)c1O	19.3%	55.5%	64.6%	43.4%	–	12.1%	60.6%	35.6%	62.3%	–	66.9%	56.3%	52.1%	31.2%	–	66.7%	–
C#C[C@H]1CCCCCC1O (stereo not given in full)	97.2%	111%	115%	120%	–	113%	101%	101%	95.4%	113%	109%	104%	107%	106%	102%	107%	–
CCCCCCCCCCC1CO1 (stereo not given)	–	109%	111%	98.8%	101%	111%	118%	110%	103%	109%	112%	106%	92.4%	102%	102%	109%	111%
O=C1N(C[P+](c2ccccc2)(c2ccccc2)c2ccccc2)CCCN1C[P+](c1ccccc1)(c1ccccc1)c1ccccc1	115%	99.5%	110%	107%	–	101%	99.8%	111%	–	103%	105%	109%	98.7%	–	–	111%	98%
CCN(CC)CCNc1ccc(CO)c2sc3ccccc3c(=O)c12	37%	31%	53.3%	–	43.6%	62.8%	–	40.7%	48.3%	70%	38.1%	29.5%	–	23.7%	40.6%	42.5%	51.6%
CC(=O)Nc1cccc(Cl)c1C	–	96.5%	103%	109%	101%	–	–	104%	–	–	94.8%	101%	105%	–	107%	98.9%	102%
Cc1ccc(C)n1-c1ccsc1C(=O)NNC(=O)C(Cl)Cl	107%	106%	112%	96.9%	–	107%	100%	102%	–	112%	98.4%	102%	96.9%	105%	105%	101%	108%
c1ccc(Cc2ccccc2)cc1	107%	–	99.3%	109%	113%	108%	76.6%	104%	93.4%	123%	112%	106%	113%	114%	106%	98.9%	–
COc1ccc(C(=O)C(Br)C(Br)C(=O)O)cc1 (stereo not given)	110%	105%	101%	118%	–	116%	99.6%	92.1%	106%	99.5%	108%	113%	91.1%	94.9%	113%	111%	110%
Nc1ccc(NC(=O)c2cccc(N)c2)cc1	94.5%	–	101%	104%	103%	107%	97.1%	111%	95.9%	93.3%	104%	102%	105%	94.4%	107%	103%	–
CC(=O)C1CCCCC1	96.4%	95%	107%	–	103%	110%	104%	–	–	99.9%	104%	100%	97.9%	102%	103%	100%	106%
OC1CCCc2ccccc21 (stereo not given)	104%	–	100%	99.2%	98.7%	110%	96.8%	108%	101%	98.1%	104%	107%	94.1%	–	119%	109%	97%
Nc1ccccc1SC(CC(=O)c1ccccc1)c1c(Cl)cccc1Cl (stereo not given)	–	68.7%	89.6%	66%	73.3%	46.5%	84.9%	69.2%	69.4%	68%	39.7%	10.2%	14.8%	-29.7% (active)	86.9%	33.1%	62.7%
O=[N+]([O-])c1ccc(-c2noc(-c3cccs3)n2)cc1	96.5%	86.6%	98.5%	71.6%	–	–	60.3%	82.4%	–	78.3%	94.2%	90.4%	63.2%	47.5%	99.9%	88.5%	96%
O=C(O)c1ccc(S(=O)(=O)O)cc1	98%	–	107%	104%	112%	119%	87.6%	100%	106%	121%	114%	104%	96.2%	108%	105%	109%	–
